Experiments:
Test in all cases: log2 ratio of Biotin-Ahx-Ub-VS probe labelling (fragment/DMSO); higher = less target engagement (more negative = stronger competition), active = hit call of the paper (q ≤ 0.05, log2 ratio ≤ -1)
Conditions in all cases: compound concentration: 200 uM; treatment time: 3 h
USP34 = USP34 (UniProt Q70CQ2)
In short: (§1)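 HEK293T lysate (495 µg per sample, in Tris/CHAPS/IGEPAL buffer with protease inhibitors) was exposed in triplicate for 3 h to fragment at 200 µM or to vehicle, then to Biotin-Ahx-Ub-VS at 0.5 µM final for 1 h. Labelled DUBs were enriched on NeutrAvidin, digested with LysC and trypsin, and analysed by diaPASEF LC-MS/MS. Spectronaut label-free quantities were normalised to the global median, and values are average log2 ratios of fragment over vehicle from an unpaired t-test. Only proteins with ≥2 unique peptides were used.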

USP36 = target: T1, USP36 (UniProt Q9P275)
T1 sequence (whole entry): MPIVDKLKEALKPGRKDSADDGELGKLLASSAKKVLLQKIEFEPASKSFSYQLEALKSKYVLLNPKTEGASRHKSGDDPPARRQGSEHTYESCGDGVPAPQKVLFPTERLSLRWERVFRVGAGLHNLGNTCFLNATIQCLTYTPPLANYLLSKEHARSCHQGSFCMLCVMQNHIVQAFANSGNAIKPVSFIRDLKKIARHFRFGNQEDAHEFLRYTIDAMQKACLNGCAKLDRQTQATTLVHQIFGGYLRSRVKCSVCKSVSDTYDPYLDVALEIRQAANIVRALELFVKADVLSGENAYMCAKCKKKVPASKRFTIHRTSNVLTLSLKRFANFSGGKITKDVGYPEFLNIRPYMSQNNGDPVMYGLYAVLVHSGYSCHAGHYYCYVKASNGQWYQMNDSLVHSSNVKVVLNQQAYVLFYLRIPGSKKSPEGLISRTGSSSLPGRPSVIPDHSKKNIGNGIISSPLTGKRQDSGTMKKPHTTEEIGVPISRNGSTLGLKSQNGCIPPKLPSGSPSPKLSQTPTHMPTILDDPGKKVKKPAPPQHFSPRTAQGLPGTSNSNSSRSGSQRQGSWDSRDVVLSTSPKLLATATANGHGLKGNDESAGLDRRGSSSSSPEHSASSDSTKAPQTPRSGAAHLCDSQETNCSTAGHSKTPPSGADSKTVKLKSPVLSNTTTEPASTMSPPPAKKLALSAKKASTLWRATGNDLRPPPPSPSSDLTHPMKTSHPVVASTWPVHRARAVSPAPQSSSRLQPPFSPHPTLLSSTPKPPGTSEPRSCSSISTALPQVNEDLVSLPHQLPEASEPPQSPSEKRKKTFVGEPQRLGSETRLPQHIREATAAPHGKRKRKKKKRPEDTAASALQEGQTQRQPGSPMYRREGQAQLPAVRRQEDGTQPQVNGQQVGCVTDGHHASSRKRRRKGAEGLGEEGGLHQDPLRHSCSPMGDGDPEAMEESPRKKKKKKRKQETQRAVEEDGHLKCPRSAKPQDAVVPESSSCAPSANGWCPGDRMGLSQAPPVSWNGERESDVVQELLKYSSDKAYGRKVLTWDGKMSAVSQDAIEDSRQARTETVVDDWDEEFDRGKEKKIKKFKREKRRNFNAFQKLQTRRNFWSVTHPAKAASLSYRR
In short: as §1

USP38 = target: T2, USP38 (UniProt Q8NB14)
T2 sequence (whole entry): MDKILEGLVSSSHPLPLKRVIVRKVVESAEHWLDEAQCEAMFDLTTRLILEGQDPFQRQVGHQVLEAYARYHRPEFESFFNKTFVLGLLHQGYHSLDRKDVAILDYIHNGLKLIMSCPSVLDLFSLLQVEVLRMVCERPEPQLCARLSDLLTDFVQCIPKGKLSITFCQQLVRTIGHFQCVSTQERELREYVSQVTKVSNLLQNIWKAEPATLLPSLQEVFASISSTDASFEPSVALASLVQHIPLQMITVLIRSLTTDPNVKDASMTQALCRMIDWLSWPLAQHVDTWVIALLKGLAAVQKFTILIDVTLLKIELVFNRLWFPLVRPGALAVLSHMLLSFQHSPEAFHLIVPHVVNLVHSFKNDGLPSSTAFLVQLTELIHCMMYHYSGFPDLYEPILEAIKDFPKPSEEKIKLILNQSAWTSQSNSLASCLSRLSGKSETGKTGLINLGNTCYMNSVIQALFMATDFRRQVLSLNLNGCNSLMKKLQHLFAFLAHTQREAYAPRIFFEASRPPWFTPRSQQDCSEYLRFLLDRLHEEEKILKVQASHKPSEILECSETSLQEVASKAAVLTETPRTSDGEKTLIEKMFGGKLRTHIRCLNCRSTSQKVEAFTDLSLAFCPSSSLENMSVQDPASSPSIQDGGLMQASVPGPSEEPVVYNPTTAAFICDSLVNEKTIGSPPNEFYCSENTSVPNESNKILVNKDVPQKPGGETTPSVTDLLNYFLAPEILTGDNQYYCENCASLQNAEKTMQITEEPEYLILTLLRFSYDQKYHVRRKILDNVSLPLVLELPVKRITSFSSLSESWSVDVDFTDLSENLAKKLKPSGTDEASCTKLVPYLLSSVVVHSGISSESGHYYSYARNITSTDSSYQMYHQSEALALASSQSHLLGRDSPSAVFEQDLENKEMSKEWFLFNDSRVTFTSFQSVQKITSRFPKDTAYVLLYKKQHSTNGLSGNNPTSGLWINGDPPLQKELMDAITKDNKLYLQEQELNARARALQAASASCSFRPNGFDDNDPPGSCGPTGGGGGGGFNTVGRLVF
In short: as §1

USP39 = target: T3, USP39 (UniProt Q53GS9)
T3 sequence (whole entry): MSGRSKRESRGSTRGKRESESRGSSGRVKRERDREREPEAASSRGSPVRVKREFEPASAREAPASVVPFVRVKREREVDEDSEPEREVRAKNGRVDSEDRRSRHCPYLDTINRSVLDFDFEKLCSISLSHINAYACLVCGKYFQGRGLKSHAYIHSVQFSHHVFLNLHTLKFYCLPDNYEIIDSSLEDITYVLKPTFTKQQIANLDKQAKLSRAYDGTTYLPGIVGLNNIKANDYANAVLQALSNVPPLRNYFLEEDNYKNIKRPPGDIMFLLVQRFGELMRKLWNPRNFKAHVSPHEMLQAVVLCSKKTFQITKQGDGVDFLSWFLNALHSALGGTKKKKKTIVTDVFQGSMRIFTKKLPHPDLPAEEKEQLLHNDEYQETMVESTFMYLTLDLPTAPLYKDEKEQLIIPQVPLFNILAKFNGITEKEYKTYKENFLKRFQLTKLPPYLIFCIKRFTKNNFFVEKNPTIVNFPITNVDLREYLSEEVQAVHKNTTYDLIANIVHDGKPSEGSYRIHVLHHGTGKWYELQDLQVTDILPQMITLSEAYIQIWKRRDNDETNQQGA
In short: as §1

USP4 = target: T4, USP4 (UniProt Q13107)
T4 sequence (whole entry): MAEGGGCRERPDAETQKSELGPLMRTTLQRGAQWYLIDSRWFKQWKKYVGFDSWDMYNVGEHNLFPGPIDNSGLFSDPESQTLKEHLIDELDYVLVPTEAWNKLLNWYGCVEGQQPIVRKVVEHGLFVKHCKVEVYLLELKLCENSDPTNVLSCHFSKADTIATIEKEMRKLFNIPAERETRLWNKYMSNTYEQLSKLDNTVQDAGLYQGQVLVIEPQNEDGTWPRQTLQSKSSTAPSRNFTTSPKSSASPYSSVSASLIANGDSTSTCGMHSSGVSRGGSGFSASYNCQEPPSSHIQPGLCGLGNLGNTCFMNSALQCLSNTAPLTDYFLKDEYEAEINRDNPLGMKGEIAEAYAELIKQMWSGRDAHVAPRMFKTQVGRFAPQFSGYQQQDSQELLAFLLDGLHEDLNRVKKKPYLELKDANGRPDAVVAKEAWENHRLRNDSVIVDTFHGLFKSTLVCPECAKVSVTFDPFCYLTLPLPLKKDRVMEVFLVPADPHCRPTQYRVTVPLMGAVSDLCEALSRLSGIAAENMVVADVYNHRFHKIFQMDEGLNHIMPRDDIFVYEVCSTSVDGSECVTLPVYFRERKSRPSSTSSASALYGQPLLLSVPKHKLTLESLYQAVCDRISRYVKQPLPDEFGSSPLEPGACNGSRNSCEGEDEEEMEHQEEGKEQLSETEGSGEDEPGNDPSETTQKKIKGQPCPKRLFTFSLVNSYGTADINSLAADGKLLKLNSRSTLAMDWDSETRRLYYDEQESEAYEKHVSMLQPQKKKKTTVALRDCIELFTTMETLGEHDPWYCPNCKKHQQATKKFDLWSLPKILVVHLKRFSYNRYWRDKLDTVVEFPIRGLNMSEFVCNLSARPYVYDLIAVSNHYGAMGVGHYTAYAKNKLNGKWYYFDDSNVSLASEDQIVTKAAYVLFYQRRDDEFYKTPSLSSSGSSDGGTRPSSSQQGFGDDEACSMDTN
In short: as §1

Measured: log2 ratio of Biotin-Ahx-Ub-VS probe labelling

Chain of USP34 (Q70CQ2 whole entry, the tested form may be a part): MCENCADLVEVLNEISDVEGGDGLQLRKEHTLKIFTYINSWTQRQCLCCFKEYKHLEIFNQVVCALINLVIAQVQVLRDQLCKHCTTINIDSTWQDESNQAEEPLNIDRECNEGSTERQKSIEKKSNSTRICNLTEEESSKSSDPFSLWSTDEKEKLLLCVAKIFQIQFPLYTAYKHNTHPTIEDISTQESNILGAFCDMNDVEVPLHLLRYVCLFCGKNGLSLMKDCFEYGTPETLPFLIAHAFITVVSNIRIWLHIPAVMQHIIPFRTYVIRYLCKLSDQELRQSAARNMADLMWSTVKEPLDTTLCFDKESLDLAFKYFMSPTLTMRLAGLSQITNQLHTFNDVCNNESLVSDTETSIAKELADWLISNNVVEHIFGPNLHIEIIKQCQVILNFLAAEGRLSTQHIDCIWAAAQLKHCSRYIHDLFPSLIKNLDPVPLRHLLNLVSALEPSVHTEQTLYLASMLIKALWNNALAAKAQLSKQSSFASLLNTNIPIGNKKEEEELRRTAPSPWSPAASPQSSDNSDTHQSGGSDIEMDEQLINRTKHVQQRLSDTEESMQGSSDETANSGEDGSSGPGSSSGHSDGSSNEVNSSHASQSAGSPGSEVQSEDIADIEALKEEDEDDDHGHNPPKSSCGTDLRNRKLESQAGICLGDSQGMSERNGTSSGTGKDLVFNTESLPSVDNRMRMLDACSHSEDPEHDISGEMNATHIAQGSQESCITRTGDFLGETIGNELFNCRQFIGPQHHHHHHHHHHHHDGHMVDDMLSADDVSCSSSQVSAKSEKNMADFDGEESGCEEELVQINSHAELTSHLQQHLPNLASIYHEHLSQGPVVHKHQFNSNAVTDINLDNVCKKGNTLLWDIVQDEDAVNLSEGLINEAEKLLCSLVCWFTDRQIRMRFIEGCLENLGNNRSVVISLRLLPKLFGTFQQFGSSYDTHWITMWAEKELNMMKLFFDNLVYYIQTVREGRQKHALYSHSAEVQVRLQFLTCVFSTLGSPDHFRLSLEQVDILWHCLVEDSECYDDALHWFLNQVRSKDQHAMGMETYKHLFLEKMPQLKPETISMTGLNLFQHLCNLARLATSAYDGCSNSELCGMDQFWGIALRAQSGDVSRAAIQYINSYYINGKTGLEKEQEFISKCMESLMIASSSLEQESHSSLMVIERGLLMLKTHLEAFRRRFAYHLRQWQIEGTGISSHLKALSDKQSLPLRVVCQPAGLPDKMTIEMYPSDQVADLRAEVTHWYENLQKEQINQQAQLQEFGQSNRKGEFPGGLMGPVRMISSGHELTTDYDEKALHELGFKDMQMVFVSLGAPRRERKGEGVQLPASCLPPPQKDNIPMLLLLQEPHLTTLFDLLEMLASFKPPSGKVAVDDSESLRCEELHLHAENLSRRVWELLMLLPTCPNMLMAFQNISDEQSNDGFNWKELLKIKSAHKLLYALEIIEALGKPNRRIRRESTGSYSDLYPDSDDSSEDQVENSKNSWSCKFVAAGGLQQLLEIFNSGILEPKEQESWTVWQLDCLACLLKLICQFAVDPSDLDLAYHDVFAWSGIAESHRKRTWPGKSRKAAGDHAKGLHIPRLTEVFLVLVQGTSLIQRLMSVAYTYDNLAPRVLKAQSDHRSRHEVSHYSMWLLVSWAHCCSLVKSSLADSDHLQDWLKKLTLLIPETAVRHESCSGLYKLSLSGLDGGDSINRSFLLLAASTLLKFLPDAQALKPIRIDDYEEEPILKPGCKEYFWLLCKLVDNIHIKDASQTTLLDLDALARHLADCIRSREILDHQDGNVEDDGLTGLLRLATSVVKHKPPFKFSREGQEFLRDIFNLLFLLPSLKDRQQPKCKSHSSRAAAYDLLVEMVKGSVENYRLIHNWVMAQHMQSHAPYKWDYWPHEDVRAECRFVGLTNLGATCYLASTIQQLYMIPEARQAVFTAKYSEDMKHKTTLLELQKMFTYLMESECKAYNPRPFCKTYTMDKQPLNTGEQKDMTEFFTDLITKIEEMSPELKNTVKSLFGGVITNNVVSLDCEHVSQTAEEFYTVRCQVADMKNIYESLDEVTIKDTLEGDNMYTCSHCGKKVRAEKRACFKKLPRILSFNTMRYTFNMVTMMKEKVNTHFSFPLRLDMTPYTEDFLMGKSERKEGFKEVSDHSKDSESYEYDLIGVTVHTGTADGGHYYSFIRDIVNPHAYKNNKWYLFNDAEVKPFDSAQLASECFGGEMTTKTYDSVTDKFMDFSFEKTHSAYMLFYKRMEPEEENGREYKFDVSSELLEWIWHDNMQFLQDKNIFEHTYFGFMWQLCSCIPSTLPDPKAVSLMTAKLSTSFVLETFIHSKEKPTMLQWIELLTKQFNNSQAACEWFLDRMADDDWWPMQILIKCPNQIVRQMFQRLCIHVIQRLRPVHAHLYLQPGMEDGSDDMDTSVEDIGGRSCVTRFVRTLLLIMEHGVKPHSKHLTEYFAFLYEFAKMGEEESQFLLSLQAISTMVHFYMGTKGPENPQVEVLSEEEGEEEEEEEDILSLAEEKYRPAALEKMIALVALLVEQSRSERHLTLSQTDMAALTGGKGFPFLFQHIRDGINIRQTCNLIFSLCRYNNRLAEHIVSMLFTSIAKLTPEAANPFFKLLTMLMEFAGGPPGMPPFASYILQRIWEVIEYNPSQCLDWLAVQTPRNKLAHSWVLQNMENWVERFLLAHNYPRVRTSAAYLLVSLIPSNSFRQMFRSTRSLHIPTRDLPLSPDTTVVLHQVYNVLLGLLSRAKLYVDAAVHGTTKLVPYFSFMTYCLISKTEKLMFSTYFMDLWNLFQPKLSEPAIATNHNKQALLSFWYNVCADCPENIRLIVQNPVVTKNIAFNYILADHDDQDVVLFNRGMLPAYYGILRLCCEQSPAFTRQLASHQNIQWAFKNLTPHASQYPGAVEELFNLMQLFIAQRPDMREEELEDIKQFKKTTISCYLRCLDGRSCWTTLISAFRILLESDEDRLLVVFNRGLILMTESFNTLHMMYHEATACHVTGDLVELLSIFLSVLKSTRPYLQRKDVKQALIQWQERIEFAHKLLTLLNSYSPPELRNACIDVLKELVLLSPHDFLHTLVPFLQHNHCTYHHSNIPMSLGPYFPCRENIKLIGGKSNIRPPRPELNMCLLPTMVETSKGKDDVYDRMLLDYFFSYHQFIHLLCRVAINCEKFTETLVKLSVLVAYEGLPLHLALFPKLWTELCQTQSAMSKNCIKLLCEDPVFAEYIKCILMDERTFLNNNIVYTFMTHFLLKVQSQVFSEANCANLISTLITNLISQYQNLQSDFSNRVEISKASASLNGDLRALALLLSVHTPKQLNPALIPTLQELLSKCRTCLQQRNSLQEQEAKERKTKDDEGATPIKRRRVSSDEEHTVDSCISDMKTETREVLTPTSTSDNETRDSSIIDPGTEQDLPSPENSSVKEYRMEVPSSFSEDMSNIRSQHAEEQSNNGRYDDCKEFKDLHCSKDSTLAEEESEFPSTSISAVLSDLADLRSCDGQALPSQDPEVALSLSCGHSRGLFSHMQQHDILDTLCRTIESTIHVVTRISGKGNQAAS

Cl.O=C(CCl)NCc1cc2c(nc1O)CCCC2
inactive: USP34 -0.103 | USP36 -0.408 | USP38 -0.0702 | USP39 -0.212 | USP4 -0.0856
